We go through 17 molecules from PubChem BioAssay (NCI).

Among the test systems are T-47D breast; BT-549 breast; MDA-MB-435 melanoma; SW-620 colon; MCF7 breast; HCT-116 colon; HCC-2998 colon; KM12 colon.
What all share (test): NCI-60 one-dose screen, 48 h (100 = growth as untreated, 0 = no growth, -100 = all killed)
Conditions in all cases: 10 µM unless noted

Values joined by “and” are separate entries in the source; they are usually repeats but may differ in a detail not shown here. Equal values may be shown once. Compounds without any hit were thinned out: in the full panel of roughly 83,000, 20% have a hit.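 96-well plates, one dose, 48 hours. Percent growth reported; active if below 10.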 A number with no mark means an inactive call. Active and inactive are the calls of the source.

With `COc1cc(/C=C/c2ccnc3ccccc23)cc(OC)c1OC`, the growth with T-47D breast was 41.1%; with BT-549 breast it was 11.7%; in the assay on MDA-MB-435 melanoma it was -8.94% (active); in the assay on SW-620 colon, 17.4%; with MCF7 breast, 16.1%; in the assay with HCT-116 colon it was 20%. Further, the growth in the assay on HCC-2998 colon is 34.6%; in the assay on KM12 colon, 12.4%.

Consider `O=S(=O)(O)c1cnccn1`, for which the growth was 78.6% in the assay with T-47D breast; 95.3% with BT-549 breast; 105% in the assay with MDA-MB-435 melanoma; 112% in the assay with SW-620 colon; 98% with MCF7 breast; 86.5% with HCT-116 colon. The growth was 102% in the assay on HCC-2998 colon and 98.9% with KM12 colon.

For `CCOC(=O)C1(C)CCCC1N` (stereo unspecified), the growth was 105% in the assay on T-47D breast; 116% in the assay with BT-549 breast; 103% with MDA-MB-435 melanoma; 106% in the assay on SW-620 colon; 104% in the assay on MCF7 breast; 111% with HCT-116 colon. The growth in the assay on HCC-2998 colon is 115%; in the assay with KM12 colon, 98.5%.

`CCCCC(CCc1ccc([N+](=O)[O-])cc1)(C(C)=O)C(=O)OCC` (stereo unspecified): the growth in the assay on T-47D breast was 90%; in the assay with BT-549 breast it was 117%; in the assay with MDA-MB-435 melanoma, 100%; in the assay on SW-620 colon, 91.4%; in the assay with MCF7 breast it was 91.1%; with HCT-116 colon, 92.2%. Besides, the growth in the assay with HCC-2998 colon is 109%; in the assay with KM12 colon, 92%.

`CCCCN(CCCC)CCCCCCCCCCO`: the growth in the assay with T-47D breast was 94.6%; in the assay on BT-549 breast, 102%; with MDA-MB-435 melanoma, 107%; with SW-620 colon, 103%; in the assay on MCF7 breast, 99%; with HCT-116 colon, 90.2%. The growth in the assay with HCC-2998 colon and in the assay with KM12 colon was 103% in each case.

With `CCN1CCCC(Nc2cc(C)nc(/N=C(/N)Nc3ccc(Cl)c(Cl)c3)n2)C1` (stereo unspecified), the growth with T-47D breast is -49.2% (active); with BT-549 breast it was -59.5% (active); with MDA-MB-435 melanoma, -51.7% (active); in the assay on SW-620 colon, -59.3% (active); in the assay with MCF7 breast, -73.5% (active); in the assay on HCT-116 colon, -54.9% (active). Further, the values for the growth in the assay on HCC-2998 colon and with KM12 colon were -71.5% (active) and -14.8% (active), respectively.

`COc1ccc(C(Cn2ccnc2)Sc2ccc(Cl)c(Cl)c2)cc1` (stereo unspecified): the growth was 79.3% in the assay with T-47D breast; 73.2% in the assay with BT-549 breast; 84.1% in the assay with MDA-MB-435 melanoma; 80.9% with SW-620 colon; 79.6% in the assay with MCF7 breast; 48.5% in the assay with HCT-116 colon. In addition, the values for the growth in the assay with HCC-2998 colon and in the assay with KM12 colon were 108% and 73.7%, respectively.

Take `CC(/C=N/NC(N)=S)Cc1ccc(C(C)C)cc1` (stereo unspecified): the growth with T-47D breast was 16.6%; in the assay with BT-549 breast, 64.1%; in the assay with MDA-MB-435 melanoma, 49.2%; in the assay with SW-620 colon, 63.5%; with MCF7 breast, 49.9%; in the assay on HCT-116 colon it was 51.4%. For the same molecule, the figures for the growth with HCC-2998 colon and with KM12 colon were 51.9% and 89.5%, respectively.

For `O=C1CSC(=S)N1Cc1cccnc1`, the growth in the assay on T-47D breast was 18.5%; with BT-549 breast, 51.7%; in the assay on MDA-MB-435 melanoma it was 37%; in the assay on SW-620 colon, 17%; in the assay with MCF7 breast, 10.5%; with HCT-116 colon it was 42.3%. The growth in the assay on HCC-2998 colon is 126%; in the assay on KM12 colon it was 7.96% (active).

With `Cc1ccccc1NC(=O)Cc1csc2[n+]1C(=O)/C(=C/c1ccc([N+](=O)[O-])cc1)S2`, the growth in the assay with T-47D breast was 84.2%; in the assay on BT-549 breast it was 88.9%; with MDA-MB-435 melanoma it was 97.5%; in the assay on SW-620 colon, 107%; with MCF7 breast, 92.7%; with HCT-116 colon, 84.4%. For the same molecule, the figures for the growth in the assay on HCC-2998 colon and with KM12 colon were 82.2% and 98.4%, respectively.

With `OC(c1cc(C23CC4CC(CC(C4)C2)C3)nc2c(Cl)cc(Cl)cc12)C1CCCCN1` (stereo unspecified), the growth with T-47D breast is -74.3% (active); with BT-549 breast it was 37.7%; with MDA-MB-435 melanoma, -66.1% (active); with SW-620 colon, -68.1% (active); with MCF7 breast, -80.7% (active); with HCT-116 colon, -84% (active). The figures for the growth in the assay on HCC-2998 colon and in the assay on KM12 colon were -71.7% (active) and -91.4% (active), respectively.

`OC(c1cc(-c2ccc(C(F)(F)F)cc2)nc(C(F)(F)F)c1)C1CCCCN1` (stereo unspecified): the growth was -69.2% (active) and -89.5% (active) and -17.2% (active) in the assay with T-47D breast; 52.1% and 93.5% and 85.3% in the assay on BT-549 breast; -63% (active) and -91.8% (active) and 6.26% (active) in the assay on MDA-MB-435 melanoma; -80.4% (active) and -84.6% (active) and -55.6% (active) with SW-620 colon; -88% (active) and -86.5% (active) and -59.3% (active) in the assay with MCF7 breast; -82% (active) and -96.2% (active) and 3.87% (active) with HCT-116 colon. Moreover, the growth in the assay with HCC-2998 colon is -66.8% (active) and -95% (active) and -74.6% (active); in the assay on KM12 colon it was -80.1% (active) and -85.2% (active) and -62.3% (active).

Consider `NC1=C(Br)C(=O)c2ncccc2C1=O`, for which the growth with T-47D breast was 15.3%; with BT-549 breast, -81.2% (active); in the assay on MDA-MB-435 melanoma it was -96.2% (active); in the assay with SW-620 colon it was -88.4% (active); in the assay on MCF7 breast, -57.2% (active); with HCT-116 colon, -46.4% (active). In addition, the growth in the assay on HCC-2998 colon is 26.9%; in the assay on KM12 colon, 24.5%.

As to `O=C(CCl)N(c1ccccc1)c1ccccc1`, the growth in the assay on T-47D breast was 110%; in the assay with BT-549 breast, 106%; with MDA-MB-435 melanoma, 98%; in the assay with SW-620 colon, 108%; with MCF7 breast it was 102%; in the assay on HCT-116 colon it was 111%. In addition, the growth was 119% in the assay on HCC-2998 colon and 106% in the assay with KM12 colon.

In the case of `O=C(c1ccccc1)c1cc2ccccc2oc1=O`, the growth is 85.5% in the assay with T-47D breast; 89.8% in the assay with BT-549 breast; 109% with MDA-MB-435 melanoma; 113% with SW-620 colon; 108% with MCF7 breast; 99.4% in the assay with HCT-116 colon. The growth in the assay on HCC-2998 colon is 118%; in the assay with KM12 colon, 92.3%.

For `O=C(NNc1ccccc1)OCc1ccccc1`, the growth in the assay on T-47D breast was 69%; in the assay on BT-549 breast, 83.1%; in the assay on MDA-MB-435 melanoma it was 34.1%; in the assay with SW-620 colon, 54.3%; with MCF7 breast, 104%; in the assay on HCT-116 colon, 66%. For the same molecule, the growth with HCC-2998 colon is 75.4%; in the assay on KM12 colon it was 19.8%.

In the case of `CCN1/C(=C/C(C)=C/c2sc3ccc4ccccc4c3[n+]2CC)Sc2ccc3ccccc3c21`, the growth with T-47D breast is -69.8% (active); in the assay with BT-549 breast it was -93.3% (active); in the assay on MDA-MB-435 melanoma it was -97.2% (active); with SW-620 colon, -94.2% (active); with MCF7 breast, -84.5% (active); with HCT-116 colon, -69.5% (active). Also, the growth is -76.1% (active) with HCC-2998 colon and -93.6% (active) in the assay on KM12 colon.
